Rows were chosen to be rich in hits. Some 2.4% of all compounds tested hit in one or more screens of this group.
SENP8 block-1: inhibitors of human SENP8 protease; Q96LD8; hit rate 0.64% among 360,000; inhibition, % at 20 µM; AID 602440; recombinant SENP8, Nedd8 substrate fluorescence; in the data active = inhibition mostly above about 40%, no sharp cut-off; inactive = mostly below about 27%
SENP6 block: inhibitors of human SENP6 protease. Q9GZR1. Recombinant SENP6 catalytic domain, aminoluciferin luminescence. inhibition, % at 10 µM. hit rate 1.8% among 330,000;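 active = inhibition above about 50% at the single tested dose, limit read from the data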;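 note: plate controls were DMSO wells with enzyme for no effect and DMSO wells lacking enzyme for full effect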
Target sequence (Q9GZR1 628-1112 limits assumed): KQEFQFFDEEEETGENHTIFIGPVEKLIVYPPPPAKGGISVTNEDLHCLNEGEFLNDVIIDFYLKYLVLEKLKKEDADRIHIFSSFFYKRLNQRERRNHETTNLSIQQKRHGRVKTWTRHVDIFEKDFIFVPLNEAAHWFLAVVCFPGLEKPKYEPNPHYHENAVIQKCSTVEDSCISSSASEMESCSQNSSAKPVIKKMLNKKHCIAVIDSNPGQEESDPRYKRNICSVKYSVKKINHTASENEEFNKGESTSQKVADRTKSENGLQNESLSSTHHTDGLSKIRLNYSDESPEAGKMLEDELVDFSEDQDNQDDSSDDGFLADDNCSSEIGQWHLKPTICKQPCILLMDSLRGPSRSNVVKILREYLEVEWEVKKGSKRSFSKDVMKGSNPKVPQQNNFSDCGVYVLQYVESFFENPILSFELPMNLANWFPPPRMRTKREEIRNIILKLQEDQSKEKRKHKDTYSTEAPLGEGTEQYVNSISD
Platelet DG rel: modulates dense granule release in human platelets | human platelet-rich plasma, SFLLRN dense granule ATP release, luminescence | inhibition, %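 (compounds screened at 7.5 µM in platelet-rich plasma)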 | hit rate 0.22% among 300,000 | AID 1663;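 active = mean replicate score, as percent of positive control, at or above 50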
SENP8 block-2: blocks the human protease SENP8. Q96LD8. AID 2540. purified SENP8, Z-RLRGG-aminoluciferin cleavage, luminescence. hit rate 1.2% among 330,000. inhibition, % at 10 µM; in the data active = inhibition above about 50%
SENP7 inh: blocks the human protease SENP7; Q9BQF6; recombinant SENP7, Z-RLRGG-aminoluciferin luminescence, 40 min; inhibition, % at 5 µM; hit rate 1.5% among 330,000; AID 434973;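 active = inhibition above about 50% at the single test dose, limit read from the data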;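 note: plate controls were DMSO with enzyme for no effect and no enzyme buffer wells for full effect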
SENP8 conf: confirmation of human SENP8 protease inhibitors; Recombinant SENP8, Z-RLRGG-aminoluciferin luminescence, 60 min; inhibition, % at 12.5 µM; hit rate 40% among 6,200; shares compounds with SENP7 inh;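 active = mean inhibition across replicates above about 50%, limit read from the data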
SENP6 confirm: confirmation of human SENP6 protease inhibitors | shares compounds with SENP7 inh | recombinant SENP6, Z-RLRGG-aminoluciferin luminescence | inhibition, % at 12.5 µM | hit rate 58% among 6,200 | AID 488915
SENP7 conf: confirmation of human SENP7 protease inhibitors; shares compounds with SENP7 inh; recombinant SENP7, Z-RLRGG-aminoluciferin luminescence, 40 min; inhibition, % at 12.5 µM; hit rate 69% among 6,200; AID 488917
Casp3 SENP sel: inhibits human caspase-3 in SENP selectivity test. inhibition, % at 12.5 µM. purified caspase-3, Z-DEVD-aminoluciferin luminescence, 60 min. shares compounds with SENP7 inh. hit rate 60% among 6,200;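 active = mean inhibition above about 50%, limit read from the data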;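 note: plate controls were enzyme with DMSO for no effect and wells without caspase-3 for full effect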
SENP luc ctr: luminescence interference (SENP counter-screen). shares compounds with SENP7 inh. Pre-incubated SENP8/Z-RLRGG-aminoluciferin, luciferase luminescence interference. inhibition, % at 12.5 µM. hit rate 39% among 6,200;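 active = mean inhibition above about 50% when retested at one dose, limit read from the data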;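 note: plate controls were DMSO wells with completed reaction for no effect and substrate without enzyme for full effect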
The depositor's hits bear a star; i = inactive; nt = no result shown.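 Rule for the calls, unless noted: active = mean inhibition above about 50% in the one-dose retest (limit read from the data); inactive = the rest.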

SMILES	SENP8 block-1	SENP6 block	Platelet DG rel	SENP8 block-2	SENP7 inh	SENP8 conf	SENP6 confirm	SENP7 conf	Casp3 SENP sel	SENP luc ctr
COc1ccc(C(=O)/C=C/Nc2cccc(O)c2)cc1	-159	93*	55*	88*	85*	96*	97*	102*	91*	91*
O=C(CN1CCOCC1)NN=Cc1ccc([N+](=O)[O-])o1	26	nt	nt	nt	nt	nt	nt	nt	nt	nt
CCNC(=O)Oc1ccc[nH]c1=O	16	51*	-4	13	14	-3	0	-6	4	3
N/C(=N/OC(=O)c1ccccc1F)c1nonc1N	21	98*	3	93*	98*	95*	95*	101*	97*	96*
COC(=O)C1CCN(CC(=O)Nc2ccc(C(=O)Nc3ccccc3OC)cc2)CC1	7	2	nt	6	2	nt	nt	nt	nt	nt
Cc1ccc2nc(SCC(=O)N3c4ccccc4CC3C)c(C)cc2c1 (centres undefined)	1	6	-27	2	9	nt	nt	nt	nt	nt
COCc1c(C(=O)Nc2nc(C)cs2)oc2ccccc12	-32	1	0	-10	-2	nt	nt	nt	nt	nt
O=c1c2ccccc2nc2c3ccccc3cnn12	-400	-5	-1	-7	3	nt	nt	nt	nt	nt
CC(=O)Nc1c(C(=O)Nc2ccc3c(c2)OCO3)oc2ccccc12	-10	9	2	-10	-7	nt	nt	nt	nt	nt
COc1ccc2oc(=N)c(C(=O)Nc3ccccc3)cc2c1	-203	62*	nt	45	72*	34	35	69*	57*	20
Nc1nc(-c2ccc3ccccc3c2)cs1	-255	33	8	69*	74*	0	83*	97*	64*	84*
COc1ccc(OCC(=O)Nc2c3c(nn2-c2ccc(OC)cc2)CS(=O)(=O)C3)cc1	8	-3	-1	-3	11	nt	nt	nt	nt	nt
Cc1[nH]n(-c2ccc([N+](=O)[O-])cc2)c(=O)c1C=NCCc1c[nH]c2ccccc12	20	39	19	6	17	nt	nt	nt	nt	nt
O=C1/C(=C/c2ccc([N+](=O)[O-])cc2)CCc2ccccc21	nt	95*	50*	90*	98*	1	81*	-9	40	37
O=C(c1ccc(N2CCCCC2)c([N+](=O)[O-])c1)N1CCOCC1	34	2	1	-5	-1	nt	nt	nt	nt	nt
O=C(CC1Nc2ccccc2NC1=O)NCCc1ccccc1 (centres undefined)	-273	1	0	4	5	nt	nt	nt	nt	nt
O=C(NCC(c1cccs1)N1CCOCC1)C1CCN(S(=O)(=O)c2ccccc2C(F)(F)F)CC1 (centres undefined)	2	-12	-7	-9	6	nt	nt	nt	nt	nt
Cc1ccc(C(=O)Nc2nc3ccc(S(C)(=O)=O)cc3s2)o1	-235	-15	42	33	60*	56*	54*	84*	86*	64*
Brc1ccc(/C=N/Nc2nc3ccccc3o2)cc1	-33	23	1	9	55*	22	18	32	26	41
CCC(C)NC(=O)CN(C1CCCCC1)S(=O)(=O)c1ccc(F)cc1 (centres undefined)	7	-7	1	-5	7	nt	nt	nt	nt	nt
CCNC(=S)NNC(=O)c1cc(-c2ccc(OCC)cc2)nc2ccccc12	-280	94*	103*	94*	95*	98*	98*	102*	98*	46
CN(Cc1ccccc1F)C(=O)CN1CCN(S(=O)(=O)c2ccc3c(c2)OCCCO3)CC1	-5	-11	nt	-8	1	nt	nt	nt	nt	nt
Nc1ccc(-c2nc3ccc(-c4nc5ccccc5o4)cc3[nH]2)cc1	-474	-3	0	-4	-7	nt	nt	nt	nt	nt
CCN(CC(=O)Nc1ccc(NC(C)=O)cc1)C(=O)c1cc([N+](=O)[O-])ccc1Sc1ccc(Cl)cc1	-109	nt	nt	nt	nt	nt	nt	nt	nt	nt
O=C(/C=C/c1cccs1)Nc1sc2c(c1C(=O)O)CCCC2	20	74*	9	55*	8	27	66*	81*	58*	71*
SMILES	SENP8 block-1	SENP6 block	Platelet DG rel	SENP8 block-2	SENP7 inh	SENP8 conf	SENP6 confirm	SENP7 conf	Casp3 SENP sel	SENP luc ctr
COc1cccc(NC(=O)c2ccc3c(c2)OCO3)c1	29	93*	12	88*	96*	-1	90*	100*	95*	90*
O=C(CCl)Oc1ccc2occ(C(=O)c3cccs3)c2c1	14	63*	-1	27	38	32	30	66*	40	30
CNC(=S)NNc1nc(C)cc(C)n1	4	1	0	0	-2	nt	nt	nt	nt	nt
O=C(NCCN1CCN(c2ccccc2)CC1)c1cccn2c(=O)c3ccccc3nc12	-232	-3	7	0	-1	nt	nt	nt	nt	nt
O=C(Nc1nc2c(F)cc(F)cc2s1)c1ccco1	-81	88*	4	74*	78*	60*	88*	96*	90*	34
Cc1ccc2oc(-c3cccc(NC(=O)Cc4cccs4)c3)nc2c1	-26	1	2	-11	75*	8	7	-2	-5	-7
O=[N+]([O-])c1ccc(C2=Nc3cc(Cl)ccc3OC2)cc1	-5	-1	6	-10	-8	nt	nt	nt	nt	nt
O=C(Nc1ccc(N2CCCC2)c(Cl)c1)c1ccc([N+](=O)[O-])cc1	30	-18	0	-7	-16	nt	nt	nt	nt	nt
COc1ccc2[nH]c3c(c2c1)CCN1C(=O)C(CC(=O)NCC24CC5CC(CC(C5)C2)C4)C[C@H](C(=O)N(C(C)C)C(C)C)[C@@]31C (some centres undefined)	1	nt	nt	nt	1	nt	nt	nt	nt	nt
C/C(=N/N=C/c1ccccc1O)c1ccccc1O	17	60*	-5	55*	86*	19	30	30	26	10
O=C(Nc1ccc(Br)cc1)Nc1ccccc1Cl	19	81*	2	68*	94*	-2	68*	90*	38	3
CS(=O)(=O)c1ccc2nc(NC(=O)c3cc4ccccc4o3)sc2c1	i	83*	6	52*	54*	17	14	41	34	6
c1cc2c3c(cccc3c1)C(N1CCOCC1)=N2	-61	76*	0	45	11	9	6	3	1	1
COc1ccc2nc(-c3cccc(N)c3)[nH]c2c1	-489	77*	28	58*	82*	70*	71*	94*	88*	67*
O=C(C1CCN(C2CCN(Cc3ccsc3)CC2)CC1)N1CCOCC1	-1	3	16	-7	-9	nt	nt	nt	nt	nt
O=C(COC(=O)c1ccc([N+](=O)[O-])s1)Nc1ccc(Cl)cn1	8	65*	1	14	19	18	47	0	0	-1

Bioassay records deposited in PubChem BioAssay by several laboratories.
